The values that follow come from PubChem BioAssay.

Experiment [1] is described as follows: compound effects on lung adenocarcinoma cell viability – A549, calcein-AM fluorescence, 48 h, basal, profiling panel (AID 1162). To be noted: higher = more signal.
Experiment [2] is described as follows: compound effects on differentiated 3T3-L1 adipocyte viability – cell-based, 3T3-L1 adipocytes, calcein-AM fluorescence, 48 h, basal, profiling panel (AID 1163). To be noted: 3T3-L1 adipocytes viability, higher = more signal.
Experiment [3] is described as follows: compound effects on hepatocellular carcinoma cell viability – HepG2, calcein-AM fluorescence, 48 h, basal, profiling panel (AID 1164). To be noted: higher = more signal.
A short description of experiment [4]: compound effects on multiple myeloma cell viability – MM1S, calcein-AM fluorescence, 48 h, basal, profiling panel (AID 1165).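 Further: viability of MM1S multiple myeloma cells under basal unstimulated conditions.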 To be noted: higher = more signal.
Experiment [5] is described as follows: calcein-AM signal in unstimulated myeloma cells – cell-based, calcein-AM fluorescence, 48 h, PK04 Diversity Set, profiling panel (AID 1166).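 Further: cells grown under basal conditions without added stimulus.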 To be noted: RPMI8226 myeloma viability, higher = more signal.
A short description of experiment [6]: JC-1 mitochondrial signal, unstimulated HepG2 cells – cell-based, JC-1 fluorescence, 24 h, 100 nL compound, profiling panel (AID 1167). To be noted: HepG2 mitochondrial potential, higher = more signal.
Experiment [7] is described as follows: JC-1 mitochondrial signal, unstimulated adipocytes – cell-based, JC-1 fluorescence, 3T3-L1 adipocytes, 24 h, 100 nL compound, profiling panel (AID 1168). To be noted: JC-1 mitochondrial fluorescence, higher = more signal, called active from +8 up or from −8 down.
A short description of experiment [8]: JC-1 mitochondrial signal, unstimulated myeloma cells – cell-based, JC-1 fluorescence, RPMI8226, 24 h, 100 nL compound, profiling panel (AID 1169). To be noted: JC-1 mitochondrial potential fluorescence, higher = more signal.
Experiment [9] is described as follows: JC-1 mitochondrial signal, unstimulated MM1S myeloma – cell-based, JC-1 fluorescence, 24 h, 100 nL compound, profiling panel (AID 1170). To be noted: MM1S mitochondrial potential, higher = more signal.
Experiment [10] is described as follows: resazurin metabolic signal in A549 cells – cell-based, resazurin fluorescence, 24 h, PK04 Diversity Set, profiling panel (AID 1171). To be noted: A549 viability, higher = more signal, called active from +8 up or from −8 down. (The colour change of resazurin is a common sign of viable cells or microbes.)

Molecules are shown by their SMILES. Active and inactive are the calls of the source.
Further: test concentration not given here.

As for `C=CC[C@@]1(C(=O)N2CCOCC2)N=C(c2ccc(OCCCO)cc2)O[C@@H]1c1ccccc1CN=[N+]=[N-]`, the z-score was 1.42 in experiment [1]; 0.563 in experiment [2]; 1.09 in experiment [3]; -0.909 in experiment [4]; -0.697 in experiment [5]; 1.97 in experiment [6]. Also, the z-score in [7] was -0.212 (inactive); in experiment [8], -0.838; in experiment [9], -0.845; in experiment [10], 0.278 (inactive).

Turning to `COC1OC[C@]2(C)[C@H]3C4=C(CN2C(=O)OC(C)(C)C)[C@H](C)C(CO)C(CO)C4CC[C@@H]13` (stereo not given in full), the z-score is 0.657 in experiment [1]; 0.281 in experiment [2]; 1.3 in experiment [3]; 0.728 in experiment [4]; -0.944 in experiment [5]; 2.82 in experiment [6]. Moreover, the z-score in [7] was 0.0682 (inactive); in experiment [8] it was 0.287; in experiment [9], -1.08; in experiment [10], -0.634 (inactive).

`O=C(NCCCCCNC(=O)/C(Cc1ccccc1)=N/O)OCc1ccccc1`: the z-score in [1] was 1.54; in experiment [2], 0.989; in experiment [3], -0.756; in [4], -0.781; in [5], 0.476; in experiment [6], -0.348. Further, the z-score in experiment [7] is 0.627 (inactive); in experiment [8] it was 0.567; in experiment [9] it was -0.877; in experiment [10] it was 0.766 (inactive).

Turning to `O=C(NCC(F)(F)F)[C@@H]1c2ccccc2C(=O)N(Cc2ccccc2C(F)(F)F)[C@H]1c1ccc(CO)cc1`, the z-score in experiment [1] is 0.215; in experiment [2], -0.484; in [3] it was 0.0606; in experiment [4], 0.0756; in [5] it was -0.328; in experiment [6] it was 0.277. In addition, the z-score in experiment [7] is -1.07 (inactive); in experiment [8] it was 0.0161; in [9], -0.894; in experiment [10] it was 0.456 (inactive).

Turning to `CO[C@H]1O[C@H](CO)[C@@H](OC(=O)Nc2ccc3c(c2)OCO3)[C@H](OC(=O)c2cc3ccccc3[nH]2)[C@H]1OC(=O)c1cc2ccccc2[nH]1`, the z-score in [1] was 0.603; in [2] it was 0.477; in experiment [3], 0.463; in [4], -1.98; in experiment [5], 1.11; in [6], -2.54. The z-score is 1.27 (inactive) in experiment [7], -0.31 in experiment [8], -1.29 in [9] and -3.63 (inactive) in [10].

`CC(C)C[C@@H]1NC(=O)[C@@H]2C[C@H](C(=O)NCCCCN(C)C)[C@H](c3cccc(OCCO)c3)N2C1=O`: the z-score in experiment [1] was 0.355; in experiment [2], 0.507; in [3] it was -1.2; in [4], 0.26; in [5], 0.54; in [6] it was -0.627. Also, the z-score was 0.454 (inactive) in experiment [7], -0.601 in experiment [8], -0.443 in experiment [9] and 0.389 (inactive) in experiment [10].

Consider `C[N+](C)(C)CCCC[C@@H]1NC(=O)[C@H]2C[C@@H](C(=O)NCCCCCCN)[C@@H](c3ccc(O)cc3)N2C1=O`, for which the z-score in [1] was 0.811; in experiment [2], 0.629; in experiment [3], 0.38; in experiment [4], -1.39; in experiment [5], 0.135; in experiment [6] it was 1.28. For the same compound, the z-score in experiment [7] is 0.367 (inactive); in [8], -0.0466; in [9] it was 0.596; in [10], 0.169 (inactive).

Regarding `CCOC(=O)C1=CC[C@@H](c2ccccc2C(F)(F)F)N(S(=O)(=O)c2ccc(C)cc2)[C@H]1c1ccc(C#N)cc1`, the z-score in experiment [1] is -0.711; in [2], -0.842; in experiment [3] it was -0.326; in [4] it was -0.509; in experiment [5], -0.214; in experiment [6], -1.02. The z-score in experiment [7] is -0.544 (inactive); in experiment [8] it was 0.801; in experiment [9], -0.81; in experiment [10], -0.035 (inactive).

Turning to `COC(=O)[C@@]1(Cc2ccc(F)cc2)[C@H]2c3cc(C(=O)N4CCCC4)n(CCN4CNCC4=O)c3C[C@H]2CN1C(=O)c1ccccc1`, the z-score in experiment [1] was -0.0823; in experiment [2] it was 1.32; in experiment [3], -0.403; in experiment [4], -0.0244; in experiment [5], -1.67; in [6], 2.44. Further, the z-score was -0.933 (inactive) in [7], -0.452 in experiment [8], -1.23 in experiment [9] and 0.415 (inactive) in experiment [10].

For `C=C(COC)/C(=C/C[C@H](OC(C)=O)c1ccc(OCCO)cc1)c1cc(C(=O)OC)ccc1OC`, the z-score in [1] was 1.82; in [2], 0.852; in experiment [3] it was 0.883; in experiment [4] it was -1.01; in experiment [5], 0.598; in experiment [6] it was 2.6. The z-score in experiment [7] is 1.57 (inactive); in [8], 0.0179; in [9] it was -0.444; in [10] it was 1.47 (inactive).

Consider `Cc1ccc(S[C@]2(C(=O)NCC(F)(F)F)CC(=O)N(C3CCCCC3)[C@@H]2c2ccc(CO)cc2I)cc1`, for which the z-score is 0.335 in experiment [1]; 0.66 in experiment [2]; 0.133 in experiment [3]; -2.65 in [4]; -1.91 in experiment [5]; -0.807 in experiment [6]. In addition, the z-score in experiment [7] is -0.482 (inactive); in experiment [8], -0.445; in experiment [9], 0.176; in experiment [10], 0.741 (inactive).

Consider `COC(=O)c1c(CC[C@@H](CO)NC(=O)N[C@H](Cn2cc(C3(O)CCCCC3)nn2)C(C)C)oc(C(C)=O)c1C(=O)OC`, for which the z-score in [1] was -0.233; in experiment [2], 1.36; in experiment [3] it was -0.134; in experiment [4], -0.722; in experiment [5] it was 0.0074; in [6], 0.74. Also, the z-score was 0.595 (inactive) in experiment [7], 0.355 in experiment [8], -0.202 in [9] and -1.06 (inactive) in experiment [10].

In the case of `Cc1cc(C)cc(N2C(=O)CSC2c2cccc([N+](=O)[O-])c2)c1` (stereo not given), the z-score is 0.377 in [1]; -0.28 in experiment [2]; 0.0887 in experiment [3]; 1.22 in experiment [4]; 0.699 in [5]; 1.43 in [6]. Besides, the z-score was 0.786 (inactive) in experiment [7], -0.445 in [8], -0.541 in experiment [9] and -0.661 (inactive) in experiment [10].

Take `COc1ccc(CCNC(=O)[C@@]2(Sc3ccc(C)cc3)CC(=O)N(C3Cc4ccccc4C3)[C@@H]2c2ccc(CO)cc2)cc1`: the z-score was -0.342 in experiment [1]; 0.67 in [2]; -1.16 in experiment [3]; -0.729 in experiment [4]; -1.35 in experiment [5]; -0.114 in experiment [6]. The z-score in experiment [7] is -0.775 (inactive); in experiment [8], -0.608; in experiment [9] it was -0.885; in [10], 0.358 (inactive).

Turning to `C[N+](C)(C)CCCCCCNC(=O)[C@H]1C[C@H]2C(=O)NCC(=O)N2[C@H]1c1ccc(O)cc1`, the z-score in experiment [1] was -0.93; in experiment [2], -0.313; in [3], -0.799; in experiment [4] it was -1.17; in experiment [5], -0.121; in [6] it was -1.71. Also, the z-score in experiment [7] is -0.159 (inactive); in experiment [8], 0.0729; in experiment [9], -0.235; in [10], 0.14 (inactive).
